The panel holds about 83,000 compounds, 20% with a hit somewhere; the sample as a whole holds those more often.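 Activity criterion: percent growth below 10, measured after cells in 96-well plates were exposed to a single compound concentration for 48 hours.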 Activity calls are given as the source filed them.
Columns and labels:
Assay in all cases: NCI-60 one-dose screen, 48 h (100 = growth as untreated, 0 = no growth, -100 = all killed)
Details in all cases: 10 µM unless noted
HCT-15 colon = system: HCT-15 colon
HT29 colon = system: HT29 colon
SNB-75 CNS = system: SNB-75 CNS
SNB-19 CNS = system: SNB-19 CNS
U251 CNS = system: U251 CNS
PC-3 prostate = system: PC-3 prostate
SK-MEL-5 melanoma = system: SK-MEL-5 melanoma
UACC-62 melanoma = system: UACC-62 melanoma
LOX IMVI melanoma = system: LOX IMVI melanoma
SK-MEL-28 melanoma = system: SK-MEL-28 melanoma
SK-MEL-2 melanoma = system: SK-MEL-2 melanoma
EKVX NSCLC = system: EKVX NSCLC
SN12C renal = system: SN12C renal
UO-31 renal = system: UO-31 renal
TK-10 renal = system: TK-10 renal
ACHN renal = system: ACHN renal
CAKI-1 renal = system: CAKI-1 renal
A498 renal = system: A498 renal
CCRF-CEM leukemia = system: CCRF-CEM leukemia
MOLT-4 leukemia = system: MOLT-4 leukemia

Measured: growth

ClC(Cl)c1nc(-c2ccccc2)n2nc(-c3ccccc3)cc2n1
inactive: PC-3 prostate 17.2% | SK-MEL-5 melanoma 84.4% | UACC-62 melanoma 68.4% | LOX IMVI melanoma 72.1% | SK-MEL-28 melanoma 25.5% | SK-MEL-2 melanoma 72.1% | SN12C renal 58.7% | CCRF-CEM leukemia 63.3% | MOLT-4 leukemia 30.8%
active: HCT-15 colon -16% | HT29 colon 1.24% | SNB-75 CNS -37.5% | SNB-19 CNS 6.64% | U251 CNS -14.9% | EKVX NSCLC -22.1% | UO-31 renal 3.46% | TK-10 renal 0.776% | ACHN renal -57% | CAKI-1 renal -34.7% | A498 renal -26.5%

C=CC(=O)Nc1cccc(Oc2nccc(Nc3nnc(-c4ccc(Br)cc4)s3)n2)c1
inactive: HCT-15 colon 88.6% | HT29 colon 116% | SNB-75 CNS 87.5% | SNB-19 CNS 97% | U251 CNS 97.5% | PC-3 prostate 89.5% | SK-MEL-5 melanoma 94.7% | UACC-62 melanoma 87.6% | LOX IMVI melanoma 91.9% | SK-MEL-28 melanoma 108% | SK-MEL-2 melanoma 110% | EKVX NSCLC 101% | SN12C renal 99.2% | UO-31 renal 78.9% | TK-10 renal 152% | ACHN renal 100% | CAKI-1 renal 81.2% | A498 renal 101% | CCRF-CEM leukemia 87.3% | MOLT-4 leukemia 100%

O=C(NNc1nc2cc(F)ccc2n2c(CN3CCOCC3)ccc12)c1ccccc1
active: HT29 colon 1.95% | U251 CNS -34.5% | SK-MEL-5 melanoma -9.55% | UACC-62 melanoma -4.27% | LOX IMVI melanoma -39.6% | ACHN renal 8.05% | CAKI-1 renal 7.45% | A498 renal -22.4% | CCRF-CEM leukemia 3.36% | MOLT-4 leukemia 2.3%
inactive: HCT-15 colon 16.9% | SNB-75 CNS 46.1% | SNB-19 CNS 18.8% | PC-3 prostate 22.9% | SK-MEL-28 melanoma 15.7% | SK-MEL-2 melanoma 34.6% | EKVX NSCLC 14.2% | SN12C renal 10.1% | UO-31 renal 12.1% | TK-10 renal 46%

c1ccc(Cn2cc3c(c2-c2ccccc2)CCc2cnoc2-3)cc1
active: SNB-75 CNS 4.38%
inactive: HCT-15 colon 48.6% | HT29 colon 30.1% | SNB-19 CNS 70.6% | U251 CNS 55.5% | PC-3 prostate 82.5% | SK-MEL-5 melanoma 78.8% | UACC-62 melanoma 43.1% | LOX IMVI melanoma 66.1% | SK-MEL-28 melanoma 59.5% | SK-MEL-2 melanoma 93.4% | EKVX NSCLC 80.1% | SN12C renal 101% | UO-31 renal 80.1% | TK-10 renal 101% | ACHN renal 101% | CAKI-1 renal 84.1% | A498 renal 54% | CCRF-CEM leukemia 48.3% | MOLT-4 leukemia 58.5%

O=c1oc2ccccc2cc1-c1nn(-c2ccccc2)cc1-c1nn[nH]n1
inactive: HCT-15 colon 100% | HT29 colon 104% | SNB-75 CNS 76.2% | SNB-19 CNS 98% | U251 CNS 104% | PC-3 prostate 91.5% | SK-MEL-5 melanoma 102% | UACC-62 melanoma 93.3% | LOX IMVI melanoma 89% | SK-MEL-28 melanoma 107% | SK-MEL-2 melanoma 104% | EKVX NSCLC 99.4% | SN12C renal 96.2% | UO-31 renal 78.4% | TK-10 renal 101% | ACHN renal 99.9% | CAKI-1 renal 87.6% | A498 renal 95.1% | CCRF-CEM leukemia 104% | MOLT-4 leukemia 99%

Nc1cc(-c2ccc(Cl)cc2)nn1-c1nnc(/C=C/c2ccco2)c(=O)[nH]1
inactive: HCT-15 colon 38.1% | HT29 colon 44.2% | SNB-75 CNS 67.3% | SNB-19 CNS 57.8% | U251 CNS 50.6% | PC-3 prostate 52.6% | SK-MEL-5 melanoma 46% | UACC-62 melanoma 52.5% | LOX IMVI melanoma 49.9% | SK-MEL-28 melanoma 66.4% | SK-MEL-2 melanoma 87.9% | EKVX NSCLC 41.7% | SN12C renal 68.2% | TK-10 renal 51.2% | ACHN renal 29.4% | A498 renal 33.8% | CCRF-CEM leukemia 33.9% | MOLT-4 leukemia 44.4%
active: UO-31 renal 3.92% | CAKI-1 renal 1.03%

COc1ccc(C(=O)C/C(=C\c2ccc(O)c(OC)c2)C(=O)NN)cc1
inactive: HCT-15 colon 64.2% | HT29 colon 102% | SNB-75 CNS 99.6% | SNB-19 CNS 85% | U251 CNS 84.9% | PC-3 prostate 67.3% | SK-MEL-5 melanoma 75% | UACC-62 melanoma 75.8% | LOX IMVI melanoma 82.2% | SK-MEL-28 melanoma 75.6% | SK-MEL-2 melanoma 90.8% | EKVX NSCLC 94% | SN12C renal 89% | UO-31 renal 67.9% | TK-10 renal 111% | ACHN renal 85.4% | CAKI-1 renal 77.9% | A498 renal 105% | CCRF-CEM leukemia 73.8% | MOLT-4 leukemia 87.5%

C=CC(CC(c1ccccc1)(c1ccccc1)c1ccccc1)N(CC)CC (stereo not given)
inactive: HCT-15 colon 41.4% | HT29 colon 16.2% | SNB-75 CNS 68.1% | SNB-19 CNS 98.3% | U251 CNS 62% | PC-3 prostate 44.9% | SK-MEL-5 melanoma 13.5% | UACC-62 melanoma 44.2% | LOX IMVI melanoma 71.6% | SK-MEL-28 melanoma 61.6% | SK-MEL-2 melanoma 93.7% | EKVX NSCLC 75.7% | SN12C renal 71.4% | UO-31 renal 43.2% | TK-10 renal 73.6% | ACHN renal 85.8% | CAKI-1 renal 65.6% | A498 renal 66.3% | CCRF-CEM leukemia 53.5% | MOLT-4 leukemia 56.2%

CCC(C)(C)c1ccc(Nc2ccc(Nc3ccc(C(C)(C)CC)cc3)cc2)cc1
inactive: HCT-15 colon 91.2% | HT29 colon 67% | SNB-75 CNS 93% | SNB-19 CNS 95.9% | U251 CNS 90.7% | PC-3 prostate 65.8% | SK-MEL-5 melanoma 99.2% | UACC-62 melanoma 83.2% | LOX IMVI melanoma 89.9% | SK-MEL-28 melanoma 105% | SK-MEL-2 melanoma 95.9% | EKVX NSCLC 98.6% | SN12C renal 96.7% | UO-31 renal 62.5% | TK-10 renal 103% | ACHN renal 97% | CAKI-1 renal 71% | A498 renal 121% | CCRF-CEM leukemia 87.9% | MOLT-4 leukemia 76%

COc1ccc2cc(C(=O)N3CCC([C@@H](C)C(=O)NCc4ccc5c(c4)OCO5)CC3)[nH]c2c1
inactive: HCT-15 colon 83% [50 µM] | HT29 colon 89.6% [50 µM] | SNB-19 CNS 25.8% [50 µM] | U251 CNS 23.6% [50 µM] | PC-3 prostate 56.5% [50 µM] | SK-MEL-5 melanoma 63.6% [50 µM] | UACC-62 melanoma 43.7% [50 µM] | LOX IMVI melanoma 54.7% [50 µM] | SK-MEL-28 melanoma 77.8% [50 µM] | SK-MEL-2 melanoma 63.6% [50 µM] | EKVX NSCLC 73.4% [50 µM] | SN12C renal 53.2% [50 µM] | UO-31 renal 41.5% [50 µM] | TK-10 renal 27.1% [50 µM] | ACHN renal 29.4% [50 µM] | CAKI-1 renal 60.3% [50 µM] | A498 renal 80.4% [50 µM] | CCRF-CEM leukemia 85.8% [50 µM] | MOLT-4 leukemia 78.2% [50 µM]
active: SNB-75 CNS -37.6% [50 µM]

C=C(C)[C@@H]1CC[C@]2(C(=O)N3CCNCC3)CC[C@]3(C)[C@H](CC[C@@H]4[C@@](C)(CCC(=O)N5CCNCC5)[C@H](C(=C)C)CC[C@]43C)[C@@H]12
inactive: HCT-15 colon 30.8% | HT29 colon 26.1% | SNB-75 CNS 86.3% | SNB-19 CNS 99% | PC-3 prostate 57.7% | SK-MEL-5 melanoma 89.7% | UACC-62 melanoma 104% | LOX IMVI melanoma 44.4% | SK-MEL-28 melanoma 96.7% | SK-MEL-2 melanoma 102% | EKVX NSCLC 102% | SN12C renal 91.4% | UO-31 renal 64.3% | TK-10 renal 93.6% | ACHN renal 93.9% | CAKI-1 renal 92.7% | A498 renal 76.2% | MOLT-4 leukemia 24.7%
active: U251 CNS 7.62% | CCRF-CEM leukemia 3.76%

O=C(/C=C/C12c3ccccc3C(c3ccccc31)C1C(=O)NC(=O)C12)c1ccc(I)cc1 (stereo not given)
active: CCRF-CEM leukemia 1.53% | MOLT-4 leukemia 6.91%
inactive: HCT-15 colon 39.7% | HT29 colon 29.6% | SNB-75 CNS 63.6% | SNB-19 CNS 63.4% | U251 CNS 34.5% | PC-3 prostate 34.5% | SK-MEL-5 melanoma 69.5% | UACC-62 melanoma 51.9% | LOX IMVI melanoma 37.8% | SK-MEL-28 melanoma 64% | SK-MEL-2 melanoma 56.7% | EKVX NSCLC 66.1% | SN12C renal 50.9% | UO-31 renal 46.2% | TK-10 renal 66.7% | ACHN renal 67.6% | CAKI-1 renal 60.4% | A498 renal 56.1%

CCN(CC)CCCNc1cc(OC)c(OC)c2cccnc12
inactive: HCT-15 colon 72% | HT29 colon 83.7% | SNB-75 CNS 102% | SNB-19 CNS 63.5% | U251 CNS 52.6% | PC-3 prostate 54.8% | SK-MEL-5 melanoma 62.4% | UACC-62 melanoma 60.6% | LOX IMVI melanoma 34.2% | SK-MEL-28 melanoma 93.8% | SK-MEL-2 melanoma 88.1% | EKVX NSCLC 100% | SN12C renal 57.3% | UO-31 renal 46.6% | TK-10 renal 98.9% | ACHN renal 42.3% | CAKI-1 renal 52.5% | A498 renal 81.8% | CCRF-CEM leukemia 74.6% | MOLT-4 leukemia 52.8%

Clc1ccc(Nc2ncc(Cc3cccc(Cl)c3Cl)s2)cc1
inactive: HCT-15 colon 92.3% | HT29 colon 95.7% | SNB-75 CNS 116% | SNB-19 CNS 98% | U251 CNS 85.7% | PC-3 prostate 88% | SK-MEL-5 melanoma 97.1% | UACC-62 melanoma 81.6% | LOX IMVI melanoma 97.7% | SK-MEL-28 melanoma 95.6% | SK-MEL-2 melanoma 101% | EKVX NSCLC 97.9% | SN12C renal 90.8% | UO-31 renal 72.5% | TK-10 renal 98.3% | ACHN renal 97.5% | CAKI-1 renal 87.7% | A498 renal 93.7% | CCRF-CEM leukemia 94% | MOLT-4 leukemia 86.7%

— PubChem BioAssay (NCI)
